# From PubChem BioAssay (NCATS)
# Results filed as inconclusive are left out. Where a call stands in place of a potency, no number is given. The source made the active and inactive calls. Unless noted, the call rests on the fitted dose curve; in most records, active means well fitted curve in the direction sought with a large enough effect; inconclusive means small, poorly fitted or top-dose-only effect, or another doubt; inactive means no such curve, though single readings can be large; an effect the other way counts as inactive or inconclusive.
# Assays:
# [1] = qHTS for differential inhibitors of proliferation of Plasmodium falciparum line 7G8 (AID 1815);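 further: parasite growth measured after three days of incubation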; further: potency means the concentration at half of the fitted maximal effect
# [2] = qHTS for differential inhibitors of proliferation of Plasmodium falciparum line GB4 (AID 1816); settings: Potency: Plasmodium falciparum GB4 proliferation inhibition;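 further: parasite growth measured after 72 h incubation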; further: potency means the concentration at half of the fitted maximal effect
# [3] = qHTS for differential inhibitors of proliferation of Plasmodium falciparum line W2 (AID 1883); settings: Potency: Plasmodium falciparum W2 proliferation inhibition;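 further: parasites grown with compound for 72 h before lysis and staining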; further: potency means the concentration at half of the fitted maximal effect
# [4] = qHTS Assay for Modulators of Human Peripheral Myelin Protein 22 (PMP22) Expression/Activity (AID 1967; active means well fitted curve in the direction sought with a large enough effect in the signal ratio; the % refers to the signal ratio)
# Method in brief: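 Mouse MSC80 Schwann line, Pmp22 promoter–CBG68 reporter, EF-alpha–CBR internal control. 24h compound exposure, 37 °C/5% CO2, DMEM + 10% FBS. Readout: corrected green/red luminescence ratio, normalized to untreated cells; concentration-response curves fitted and classified.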
# [5] = biological target: ATP-dependent DNA helicase Q1 (Homo sapiens) (UniProt P46063); assay: qHTS Validation Assay for Inhibitors of RecQ-Like Dna Helicase 1 (RECQ1) (AID 2353)
# Method in brief: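 50 nM RECQ1T1 preincubated 15 min with compound in Tris pH 8.0 buffer with MgCl2, DTT, Tween-20 and 2.5 ug/ml poly(dI-dC); started with 200 nM TAMRA/BHQ-2 forked duplex and 2 mM ATP. Unwinding read as fluorescence (525/598 nm), two reads 2 h apart.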
# [6] = biological target: RecQ-like DNA helicase BLM (Homo sapiens) (UniProt P54132); assay: qHTS Validation Assay for Inhibitors of Bloom's syndrome helicase (BLM) (AID 2364); further: potency means the concentration at half of the fitted maximal effect
# Method in brief: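 BLM 50 nM in 25 mM Tris-HCl pH 8.0, 5 mM NaCl, 2 mM MgCl2, 1 mM DTT, 0.01% Tween-20, 2.5 ug/ml poly(dI-dC); 15 min cpd preinc, RT. Start: 200 nM forked DNA + 2 mM ATP (final). TAMRA read, 2 reads 2 h apart.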
# [7] = qHTS drug screen for cell cycle checkpoint inhibitors in PARPi-resistant BRCA-mutant ovarian cancer cell lines. (AID 1963452; calls by dose curve); settings: PEO1/OlaR viability, CellTiter-Glo luminescence, 96 h, stronger effect = lower value
# Method in brief: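 PEO1, PEO4 and PEO1/OlaR ovarian cancer cells, 600 per well, exposed 96 h at 37C to a dilution series. Viability read by CellTiter-Glo luminescence, normalized to DMSO and empty wells; activity summarized as Z-AUC.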
# [8] = qHTS assay to identify inhibitors of the type 1 interferon - major histocompatibility complex class I in skeletal muscle: Counter screen cell viability and HiBit confirmation (AID 1347412); settings: iHSKM muscle cells + IFN-b, HiBiT or CellTiter-Glo, 24 h, at 45.9 µM (top of the series); further: nearly all actives have a fitted effect of over 60% in size
# Method in brief: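 Duplicate plates, pinned identically: one read for HiBiT-tagged endogenous HLA-B luminescence, the other for ATP-content viability via CellTiter Glo. Cells were genome-engineered human myoblasts given 4 ng/ml IFN-b; compounds 12-pt, 1:3 from 46 uM final; 24 hr exposure.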
# [9] = biological target: Guanine nucleotide-binding protein G(i) subunit alpha-1 (Homo sapiens) (UniProt P63096); assay: qHTS Assay for Inhibitors of RGS12 GoLoco Motif Activity (Green Fluorophore) (AID 879);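 further: negative values mean loss of peptide binding seen as reduced polarization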
# Method in brief: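 Fluorescence polarization assay: 50 nM Gαi1 with 10 nM FITC-labeled RGS12 GoLoco peptide in 10 mM Tris pH 7.5, 150 mM NaCl, 0.1 mM GDP, 0.05% NP40, 10 min at room temperature with compound.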
# [10] = biological target: Pyruvate kinase (Leishmania mexicana) (UniProt Q27686); assay: qHTS Validation Assay for Inhibitors of Leishmania Mexicana Pyruvate Kinase (AID 945)
# Method in brief: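 qHTS eight-point titrations against 0.2 nM LmPYK (E451W) in imidazole buffer pH 7.2 with 0.5 mM PEP, 0.1 mM ADP; 1 h, room temperature. Readout: PKLight luminescence, normalized to neutral DMSO wells.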
# [11] = biological target: Pyruvate kinase PKM (Homo sapiens) (UniProt P14618); assay: qHTS Assay for Activators of Human Muscle Pyruvate Kinase (AID 954; active means well fitted curve in the direction sought with a large enough effect, not every such curve was filed as active)
# Method in brief: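 Purified human PKM2 (0.1 nM) with 0.5 mM PEP (Km) and 0.1 mM ADP in 50 mM imidazole pH 7.2, KCl, MgCl2, 1 h at room temperature; ATP formed read by coupled luciferase luminescence. Normalized to no-enzyme/110 uM thiadiazolimine inhibition; 0.3 nM enzyme column for activation.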
# [12] = biological target: alpha-glucosidase (Oryza sativa, rice) (UniProt Q653V4); assay: Counterscreen for Glucocerebrosidase Inhibitors: qHTS Assay for Rice alpha-Glucosidase at pH 5.0 (AID 997)
# Method in brief: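 Rice alpha-glucosidase (4 nM final) with 400 uM 4-methylumbelliferyl-alpha-D-glucopyranoside in citrate buffer pH 5.0, 20 min at room temperature, stopped at pH 10; fluorescence 365/440 nm, compounds 0.7 nM–77 uM, AC50 from Hill fits.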
# [13] = AP1 Signaling Pathway (AID 357; active means well fitted curve in either direction with a large enough effect, not every such curve was filed as active;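 further: ME-180 reporter cells stimulated with EGF at its EC50 level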); settings: ME-180 AP-1-bla reporter, EGF-induced, beta-lactamase ratio, 5 h; at 7.69 µM (top of the series) unless noted
# Method in brief: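 Cells are seeded overnight, exposed to compound titrations and an EC50 level of EGF for 5 hours at 37 °C, then loaded with CCF4 dye for 2.5 hours. Beta-lactamase activity under the AP-1 element is read as a blue/green ratio.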
# [14] = Stat Signaling Pathway (AID 446; active means well fitted curve in either direction with a large enough effect, not every such curve was filed as active;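 further: ME-180 cervical cancer cells given 40 pM IL-6 alongside compound; SIE-controlled beta-lactamase reporter measured as 460/530 nm FRET emission ratio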); settings: ME-180 SIE beta-lactamase reporter, IL-6 stimulated, 5 h; at 7.69 µM (top of the series) unless noted
# Method in brief: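 ME-180 cells carrying a SIE-driven beta-lactamase reporter are stimulated with 40 pM IL-6 for 5 h at 37C in the presence of compound. The 460/530 nm FRET substrate ratio is read after 2.5 h at RT. Data are normalised to 300 pM IL-6 and to 125 nM JAK inhibitor controls.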
# [15] = biological target: Glucocorticoid receptor (Homo sapiens) (UniProt P04150); assay: GR-GFP Redistribution (AID 450;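 active means compounds whose dose series gives a full or clear partial fitted curve of increased nuclear translocation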; further: potency means the concentration at half of the fitted maximal effect); settings: U2OS GR-GFP nuclear translocation, laser cytometry, 2 h
# [16] = biological target: Glucocorticoid receptor (Homo sapiens) (UniProt P04150); assay: GR-EFC Redistribution (AID 451; calls by dose curve; further: potency means the concentration at half of the fitted maximal effect); settings: CHO-K1 GR-EFC translocation, beta-gal luminescence, 2 h
# Method in brief: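 CHO-K1 cells stably expressing nuclear-localized β-gal enzyme acceptor and GR fused C-terminally to the enzyme donor fragment; ligand-driven nuclear translocation restores β-gal by complementation. Compounds titrated up to 46 uM final, 2 h at 37 °C; luminescence read.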
# [17] = measured here: PEO1 parental Z-AUC
# Sequence of RecQ-like DNA helicase BLM (Homo sapiens) (P54132 whole entry, looked up): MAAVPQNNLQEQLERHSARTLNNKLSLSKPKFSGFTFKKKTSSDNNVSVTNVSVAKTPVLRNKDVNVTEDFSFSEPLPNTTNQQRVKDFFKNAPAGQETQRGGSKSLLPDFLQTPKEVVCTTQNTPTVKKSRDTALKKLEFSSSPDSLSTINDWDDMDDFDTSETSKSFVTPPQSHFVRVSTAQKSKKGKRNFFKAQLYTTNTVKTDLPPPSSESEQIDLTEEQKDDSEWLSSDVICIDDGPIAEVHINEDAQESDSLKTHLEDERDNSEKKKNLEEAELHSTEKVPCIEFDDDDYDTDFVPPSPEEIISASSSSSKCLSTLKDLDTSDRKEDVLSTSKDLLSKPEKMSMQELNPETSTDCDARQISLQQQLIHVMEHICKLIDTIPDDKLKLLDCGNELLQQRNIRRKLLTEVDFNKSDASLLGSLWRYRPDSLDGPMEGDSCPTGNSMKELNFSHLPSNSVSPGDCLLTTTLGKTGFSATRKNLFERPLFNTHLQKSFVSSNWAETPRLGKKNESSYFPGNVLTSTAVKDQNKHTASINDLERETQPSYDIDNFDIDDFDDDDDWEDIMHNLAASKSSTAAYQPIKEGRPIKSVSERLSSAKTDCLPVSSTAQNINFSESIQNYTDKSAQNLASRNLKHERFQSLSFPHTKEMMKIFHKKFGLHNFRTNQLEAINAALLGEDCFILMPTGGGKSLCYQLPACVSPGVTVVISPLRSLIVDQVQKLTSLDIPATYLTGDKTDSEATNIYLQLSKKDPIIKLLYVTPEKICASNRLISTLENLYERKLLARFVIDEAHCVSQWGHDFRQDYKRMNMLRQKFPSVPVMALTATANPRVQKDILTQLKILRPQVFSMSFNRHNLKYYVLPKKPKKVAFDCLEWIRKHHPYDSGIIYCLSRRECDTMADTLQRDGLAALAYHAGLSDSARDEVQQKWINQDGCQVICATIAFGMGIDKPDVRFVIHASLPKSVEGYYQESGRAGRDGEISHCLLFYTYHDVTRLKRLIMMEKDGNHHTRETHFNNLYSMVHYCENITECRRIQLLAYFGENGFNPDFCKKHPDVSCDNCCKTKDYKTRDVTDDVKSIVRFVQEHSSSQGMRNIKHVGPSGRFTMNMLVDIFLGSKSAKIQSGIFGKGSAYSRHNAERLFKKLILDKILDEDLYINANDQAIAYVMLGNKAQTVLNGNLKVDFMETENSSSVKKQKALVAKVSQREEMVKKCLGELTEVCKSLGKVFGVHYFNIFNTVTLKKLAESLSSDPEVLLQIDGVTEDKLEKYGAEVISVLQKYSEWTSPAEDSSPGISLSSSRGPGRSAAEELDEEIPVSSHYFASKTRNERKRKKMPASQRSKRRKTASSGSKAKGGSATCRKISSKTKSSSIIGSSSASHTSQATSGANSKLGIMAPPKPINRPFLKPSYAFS
# Sequence of Pyruvate kinase PKM (Homo sapiens) (P14618 whole entry, looked up): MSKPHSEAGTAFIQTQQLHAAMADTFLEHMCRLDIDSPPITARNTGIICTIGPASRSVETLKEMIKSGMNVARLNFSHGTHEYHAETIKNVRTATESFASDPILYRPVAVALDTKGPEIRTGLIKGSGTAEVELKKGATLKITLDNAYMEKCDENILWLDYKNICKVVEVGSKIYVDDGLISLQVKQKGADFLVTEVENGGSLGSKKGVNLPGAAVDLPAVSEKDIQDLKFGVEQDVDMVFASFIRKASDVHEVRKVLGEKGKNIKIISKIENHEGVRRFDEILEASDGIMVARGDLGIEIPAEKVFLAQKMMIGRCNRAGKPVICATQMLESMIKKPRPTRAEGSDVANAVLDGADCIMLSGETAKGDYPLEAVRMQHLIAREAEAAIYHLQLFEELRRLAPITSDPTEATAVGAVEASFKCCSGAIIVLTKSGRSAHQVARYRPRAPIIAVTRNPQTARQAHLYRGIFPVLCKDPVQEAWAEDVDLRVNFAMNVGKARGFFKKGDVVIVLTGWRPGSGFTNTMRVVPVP
# Sequence of ATP-dependent DNA helicase Q1 (Homo sapiens) (P46063 whole entry, looked up): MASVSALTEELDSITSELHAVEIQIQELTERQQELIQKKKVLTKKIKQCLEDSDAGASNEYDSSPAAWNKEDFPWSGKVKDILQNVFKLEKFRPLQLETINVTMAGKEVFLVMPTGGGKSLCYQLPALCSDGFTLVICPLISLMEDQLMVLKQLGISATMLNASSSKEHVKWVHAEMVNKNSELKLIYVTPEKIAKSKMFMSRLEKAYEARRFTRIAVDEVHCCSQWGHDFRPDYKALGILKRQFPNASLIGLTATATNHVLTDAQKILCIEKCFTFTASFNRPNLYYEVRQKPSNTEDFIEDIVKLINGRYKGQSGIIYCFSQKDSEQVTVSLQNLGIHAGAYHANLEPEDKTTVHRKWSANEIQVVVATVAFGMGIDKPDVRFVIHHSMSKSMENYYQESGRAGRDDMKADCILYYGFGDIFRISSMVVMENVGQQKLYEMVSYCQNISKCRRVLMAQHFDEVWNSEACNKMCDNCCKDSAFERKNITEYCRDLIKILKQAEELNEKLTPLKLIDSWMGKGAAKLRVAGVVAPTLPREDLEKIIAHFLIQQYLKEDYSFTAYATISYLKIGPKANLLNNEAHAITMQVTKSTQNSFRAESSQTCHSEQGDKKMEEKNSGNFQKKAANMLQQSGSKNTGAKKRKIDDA
# Sequence of Guanine nucleotide-binding protein G(i) subunit alpha-1 (Homo sapiens) (P63096 whole entry, looked up): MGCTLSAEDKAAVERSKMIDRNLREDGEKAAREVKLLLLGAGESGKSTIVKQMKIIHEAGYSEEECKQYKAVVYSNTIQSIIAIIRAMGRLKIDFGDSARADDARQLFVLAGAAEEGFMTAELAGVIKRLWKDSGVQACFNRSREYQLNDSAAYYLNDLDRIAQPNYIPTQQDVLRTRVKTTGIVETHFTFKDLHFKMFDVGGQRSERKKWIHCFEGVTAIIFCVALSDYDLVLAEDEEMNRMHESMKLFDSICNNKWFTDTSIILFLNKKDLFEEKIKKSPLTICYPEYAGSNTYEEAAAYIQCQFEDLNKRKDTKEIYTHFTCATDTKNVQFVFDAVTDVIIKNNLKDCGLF
# Sequence of Pyruvate kinase (Leishmania mexicana) (Q27686 2-499 E452W): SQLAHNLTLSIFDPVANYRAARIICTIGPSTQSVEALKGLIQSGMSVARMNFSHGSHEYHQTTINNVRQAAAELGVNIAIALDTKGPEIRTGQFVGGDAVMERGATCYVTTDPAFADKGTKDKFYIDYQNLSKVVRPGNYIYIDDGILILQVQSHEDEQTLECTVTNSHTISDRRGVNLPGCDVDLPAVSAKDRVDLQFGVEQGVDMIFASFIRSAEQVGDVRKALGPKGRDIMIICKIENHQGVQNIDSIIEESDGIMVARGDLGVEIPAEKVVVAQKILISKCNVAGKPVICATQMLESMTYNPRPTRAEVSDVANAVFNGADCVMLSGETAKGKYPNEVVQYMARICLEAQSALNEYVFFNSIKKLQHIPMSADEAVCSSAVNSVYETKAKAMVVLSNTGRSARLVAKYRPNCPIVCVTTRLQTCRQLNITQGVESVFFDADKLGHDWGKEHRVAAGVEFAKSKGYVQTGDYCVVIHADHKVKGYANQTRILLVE
# Sequence of Glucocorticoid receptor (Homo sapiens) (P04150 whole entry, looked up, the tested form may be a part): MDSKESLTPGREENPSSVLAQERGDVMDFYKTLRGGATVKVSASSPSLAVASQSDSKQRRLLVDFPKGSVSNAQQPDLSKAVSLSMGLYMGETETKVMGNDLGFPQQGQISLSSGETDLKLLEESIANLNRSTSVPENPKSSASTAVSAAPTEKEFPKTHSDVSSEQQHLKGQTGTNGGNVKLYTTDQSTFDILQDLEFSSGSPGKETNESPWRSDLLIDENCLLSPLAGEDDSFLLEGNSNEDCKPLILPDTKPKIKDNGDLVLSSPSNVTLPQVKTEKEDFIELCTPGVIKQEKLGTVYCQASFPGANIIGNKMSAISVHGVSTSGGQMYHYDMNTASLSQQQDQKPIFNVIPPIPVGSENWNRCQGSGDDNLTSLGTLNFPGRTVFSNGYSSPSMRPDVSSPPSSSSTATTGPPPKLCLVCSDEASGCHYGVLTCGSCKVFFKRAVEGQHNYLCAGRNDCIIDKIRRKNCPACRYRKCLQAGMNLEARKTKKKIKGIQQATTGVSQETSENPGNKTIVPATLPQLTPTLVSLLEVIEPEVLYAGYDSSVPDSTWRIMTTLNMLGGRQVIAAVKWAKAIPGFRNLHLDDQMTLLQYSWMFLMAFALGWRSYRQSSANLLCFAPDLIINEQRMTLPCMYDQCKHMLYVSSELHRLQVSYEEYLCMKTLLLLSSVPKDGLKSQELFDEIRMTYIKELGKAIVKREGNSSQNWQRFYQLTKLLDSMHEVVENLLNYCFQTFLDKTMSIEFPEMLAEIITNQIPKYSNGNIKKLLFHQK
smiles,measurement,setting,value
CCCCCCCCCCCCCCC/C=C/[C@@H](O)[C@H](NC(=O)CCCCCCCCCCCCC)OC (tested in a mixture with another compound),Potency,[1],inactive
same,Potency,[2],inactive
same,Potency,[3],inactive
same,outcome,[4],inactive
CC(=O)[C@@]1(O)CC[C@H]2C3CCC4=CC(=O)CC[C@]4(C)C3CC[C@@]21C (stereo partly drawn),outcome,[4],inactive
same,Potency,[5],inactive
N.N.N.N.N.N.N.N.N.N.N.N.N.N.O.O.[Cl-].[Cl-].[Cl-].[Cl-].[Cl-].[Cl-].[Ru].[Ru].[Ru],Potency,[6],12.6 µM (active)
CC(=O)O[C@H]1C[C@@H]2CCC3C(CC[C@@]4(C)[C@H]3C[C@H]([N+]3(C)CCCCC3)[C@@H]4OC(C)=O)[C@@]2(C)C[C@@H]1[N+]1(C)CCCCC1 (stereo partly drawn),Potency,[1],inactive
same,Potency,[2],inactive
same,outcome,[4],inactive
same,Potency,[6],inactive
CNC(=O)[C@H]1O[C@@H](n2cnc3c(NCc4cccc(I)c4)ncnc32)[C@H](O)[C@H]1O,Potency,[1],7.94 µM (active)
same,Potency,[3],8.91 µM (active)
same,Potency,[5],inactive
C=CCN(/C=C1\C(=O)O[C@@H](COC)[C@]2(C)C1=C(O)C(=O)C1=C2[C@@H](OC(C)=O)C[C@]2(C)C(=O)CC[C@H]12)CC=C,Z-AUC,[7],-0.265 (inactive)
same,Z-AUC,[7]; [17],0.0227
same,Z-AUC,[7]; measured here: PEO4 Z-AUC,0.306
same,"activity change, negative = inhibition",[8]; HiBiT,-5.45% (inactive)
OC[C@H]1O[C@@H](n2cnc3c(NCCc4ccccc4)ncnc32)[C@H](O)[C@H]1O,outcome,[9],inactive
same,Potency,[10],inactive
same,outcome,[11],inactive
same,outcome,[12],inactive
same,Potency,[1],inactive
same,Potency,[2],inactive
same,outcome,[4],inactive
same,Potency,[6],inactive
CN1C2CC(OC(=O)C(CO)c3ccccc3)CC1C1OC12 (stereo not drawn),Potency,[1],inactive
same,outcome,[4],inactive
Cn1cc(-c2ccc(-c3cncc(Cl)c3N3CCC4(CCNC4=O)CC3)cc2)cn1,Z-AUC,[7],-1.1 (inactive)
same,Z-AUC,[7]; [17],-0.614
same,Z-AUC,[7]; measured here: PEO4 Z-AUC,-1.18
same,"activity change, negative = inhibition",[8]; Viability,-3.23% (inactive)
COC1CC(C(=O)c2ccc3c(N)ncc(-c4ccc(-c5cnn(C)c5)cc4)c3n2)C1 (stereo not drawn),Z-AUC,[7],-1.33 (inactive)
same,Z-AUC,[7]; [17],-1.16
same,Z-AUC,[7]; measured here: PEO4 Z-AUC,-1.1
same,"activity change, negative = inhibition",[8]; Viability,4.77% (inactive)
NC(=O)c1cccc2c(NC(CN3CCC3)c3ccc(Cl)c(C(F)(F)F)c3)ncnc12 (stereo not drawn),Z-AUC,[7],0.286 (inactive)
same,Z-AUC,[7]; [17],0.149
same,Z-AUC,[7]; measured here: PEO4 Z-AUC,0.205
same,"activity change, negative = inhibition",[8]; HiBiT,-0.923% (inactive)
N=C(N)SCCc1cccc(CCSC(=N)N)c1,"activity change, negative = inhibition",[13],7.41% [at 38 µM] (inactive)
same,"activity, negative = inhibition",[14],0.643% [at 38 µM] (inactive)
same,Potency,[15],> 46 µM (inactive)
same,Potency,[16],> 46 µM (inactive)
same,outcome,[9],inactive
same,Potency,[10],inactive
same,outcome,[11],inactive
same,outcome,[12],inactive
same,Potency,[1],6.31 µM (active)
same,Potency,[2],2.24 µM (active)
same,Potency,[3],1 µM (active)
same,outcome,[4],inactive
same,Potency,[6],inactive
